Reference: publication PMC5540273 (PLoS ONE, 2017)
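Also: KINOMEscan kinase panel screen.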

These compounds were tested on SYK. Settings: concentration: 1 μM, replicates: in singlicate; n = 1.
`Cc1ccccc1-c1cc(-c2c[nH]nc2-c2ccccn2)ccn1` [GW680061] was tested, and the “%Inh” value was 36%. For `Cl.Cl.Cl.N#Cc1ccc(CCNc2nccc(-c3cccc(CN4CCNCC4)c3)n2)cc1` [GSK2137462], the “%Inh” value was 9%. `COc1cc2ncnc(Nc3cccc(Br)c3)c2cc1OC.Cl` [GI230329] was tested, and the “%Inh” value was 13%. In the case of `CCc1ccc(-c2ccc3c(c2)-c2n[nH]cc2S(=O)(=O)N3C)cc1`, the “%Inh” value is reported as 19%. In the case of `CNc1nc(-c2ccc3c(N)n[nH]c3c2)cc(N2C[C@@H](C(=O)NC3CCCCC3)OC[C@H]2C)n1` [GSK2375584], the “%Inh” value is reported as 26%. For `NS(=O)(=O)c1cccc(N/C=C2\C(=O)Nc3ccc(S(=O)(=O)Cc4c(Cl)cccc4Cl)cc32)c1` [GSK398099], the “%Inh” value was 0%. `COc1ccc(CSc2nnc(-c3ccc4ncsc4c3)o2)cc1C(F)(F)F` was tested, and the “%Inh” value was 0%. For `O=C(Nc1n[nH]c2nc(-c3ccco3)c(Br)cc12)C1CCN(Cc2ccccc2)C1.O=C(O)[C@H](O)[C@@H](O)C(=O)O` (stereo not drawn) [SB-742034], the “%Inh” value was 0%. `CS(=O)(=O)CCNCc1nc(-c2ccc3ncnc(Nc4ccc5c(cnn5Cc5ccccc5)c4)c3c2)cs1.Cl.Cl` [GW569716] was tested, and the “%Inh” value was 13%. For `Cc1ccc(NC(=O)Nc2ccc(Cl)cc2)cc1-c1ccc(C(=O)Nc2ccncc2)cc1` [GSK1398472], the “%Inh” value was 31%. For `CC[C@@H]1CO[C@H](C(=O)Nc2ccccc2)CN1c1cc(-c2ccc3c(N)n[nH]c3c2)nc(NC)n1` [GSK2376236], the “%Inh” value was 0%. With `COC(=O)c1cccc(NC(=O)NC2CCN(c3ccnc(Nc4ccc(F)cc4)n3)C2)c1` (stereo not drawn) [GSK1379725] the “%Inh” value was 17%. `O=c1cc(N2CCOCC2)nc2n(Cc3cccc(Cl)c3Cl)c3ccccc3n12` [GSK2299009] was tested, and the “%Inh” value was 50%. With `COc1ccc(Nc2nccc(N3CCC(NC(=O)C(C)c4ccc(Cl)cc4)CC3)n2)cc1` (stereo not drawn) [GSK1379812] the “%Inh” value was 32%. For `Nc1ncnc2occ(-c3ccc4c(c3)CCN4C(=O)Cc3cc(F)ccc3F)c12` [GSK2645446], the “%Inh” value was 0%. With `Cc1c(Cn2c3ccccc3n3c(=O)cc(N4CCOCC4)nc23)cccc1C(F)(F)F` [GSK2306394] the “%Inh” value was 5%. With `COc1ccc(Nc2nccc(N3CCC(NC(=O)c4cc5ccccc5s4)C3)n2)cc1` (stereo not drawn) [GSK1379738] the “%Inh” value was 13%. In the case of `Cn1cncc1C(=O)NC1CCN(c2ccnc(Nc3ccc(F)cc3)n2)C1` (stereo not drawn) [GSK1379717], the “%Inh” value is reported as 5%. With `CC(=O)c1cccc(NC(=O)NC2CCN(c3ccnc(Nc4ccc(F)cc4)n3)C2)c1` (stereo not drawn) [GSK1379710] the “%Inh” value was 29%. For `COc1cccc(C2=C(Nc3cc(Cl)c(O)c(Cl)c3)C(=O)NC2=O)c1` [SB-390767], the “%Inh” value was 0%. In the case of `COc1cccc(CNC(=O)NC2CCN(c3ccnc(Nc4ccc(F)cc4)n3)C2)c1` (stereo not drawn) [GSK1379723], the “%Inh” value is reported as 18%. In the case of `Fc1ccc(-c2nn3cccc(F)c3c2-c2ccncc2)cc1` [GW475620], the “%Inh” value is reported as 14%. For `CSc1ccc(-c2nc3n(c2-c2ccncc2)CCC3)cc1` [SKF-105561], the “%Inh” value was 18%. `COc1ccc(CSc2nnc(-c3ccc4nccn4c3)o2)cc1C(F)(F)F` was tested, and the “%Inh” value was 0%. In the case of `O=C1NC(=O)C(c2ccc(Cl)cc2)=C1Nc1ccc(O)cc1` [SB-340867], the “%Inh” value is reported as 4%. With `CC(=O)c1c(C)c2cnc(Nc3ccc(N4CCNCC4)cn3)nc2n(C2CCCC2)c1=O` the “%Inh” value was 0%. `CNCc1ccc2nc(NC(=O)c3ccc(C(C)(C)C)cc3)cn2c1` was tested, and the “%Inh” value was 2%. `CNc1nc(-c2ccc3c(N)n[nH]c3c2)cc(N2C[C@@H](C(=O)Nc3ccccc3)CC[C@H]2C)n1` [GSK2298859] was tested, and the “%Inh” value was 16%. In the case of `COC(=O)c1cccc(NC(=O)NC2CCN(c3ccnc(Nc4ccc(OC)cc4)n3)C2)c1` (stereo not drawn) [GSK1379746], the “%Inh” value is reported as 0%. For `Cc1ccccc1Cn1ccn2c(=O)cc(N3CCOCC3)nc12` [GSK2269905], the “%Inh” value was 23%. In the case of `Nc1cccc(-c2ccc3c(N)n[nH]c3c2)n1` [GSK2192730], the “%Inh” value is reported as 0%. In the case of `COc1ccc(CSc2nnc(-c3ccc4c(c3)CCO4)o2)cc1`, the “%Inh” value is reported as 0%. For `COC(=O)C(Cc1ccccc1)NC(=O)NC1CCN(c2ccnc(Nc3ccc(F)cc3)n2)C1` (stereo not drawn) [GSK1379714], the “%Inh” value was 34%. With `c1ccc(-c2ccnc3[nH]ccc23)cc1` [SB-693578] the “%Inh” value was 0%. `Cc1nccc(-c2c(-c3ccc(F)cc3)ncn2CCCN2CCOCC2)n1.Cl` [SB-282975] was tested, and the “%Inh” value was 28%. For `COc1nccc(-c2c(-c3ccc(F)cc3)ncn2CCCN2CCOCC2)n1` [SB-282852], the “%Inh” value was 0%.

The compounds below were run on SgK110. Settings: concentration: 1 μM, replicates: in singlicate; n = 1.
`Cc1ccccc1-c1cc(-c2c[nH]nc2-c2ccccn2)ccn1` [GW680061] was tested, and the “%Inh” value was 0%. `Cl.Cl.Cl.N#Cc1ccc(CCNc2nccc(-c3cccc(CN4CCNCC4)c3)n2)cc1` [GSK2137462] was tested, and the “%Inh” value was 23%. In the case of `COc1cc2ncnc(Nc3cccc(Br)c3)c2cc1OC.Cl` [GI230329], the “%Inh” value is reported as 17%. For `CCc1ccc(-c2ccc3c(c2)-c2n[nH]cc2S(=O)(=O)N3C)cc1`, the “%Inh” value was 0%. With `CNc1nc(-c2ccc3c(N)n[nH]c3c2)cc(N2C[C@@H](C(=O)NC3CCCCC3)OC[C@H]2C)n1` [GSK2375584] the “%Inh” value was 0%. In the case of `NS(=O)(=O)c1cccc(N/C=C2\C(=O)Nc3ccc(S(=O)(=O)Cc4c(Cl)cccc4Cl)cc32)c1` [GSK398099], the “%Inh” value is reported as 0%. In the case of `COc1ccc(CSc2nnc(-c3ccc4ncsc4c3)o2)cc1C(F)(F)F`, the “%Inh” value is reported as 25%. `O=C(Nc1n[nH]c2nc(-c3ccco3)c(Br)cc12)C1CCN(Cc2ccccc2)C1.O=C(O)[C@H](O)[C@@H](O)C(=O)O` (stereo not drawn) [SB-742034] was tested, and the “%Inh” value was 37%. With `CS(=O)(=O)CCNCc1nc(-c2ccc3ncnc(Nc4ccc5c(cnn5Cc5ccccc5)c4)c3c2)cs1.Cl.Cl` [GW569716] the “%Inh” value was 0%. For `Cc1ccc(NC(=O)Nc2ccc(Cl)cc2)cc1-c1ccc(C(=O)Nc2ccncc2)cc1` [GSK1398472], the “%Inh” value was 10%. In the case of `CC[C@@H]1CO[C@H](C(=O)Nc2ccccc2)CN1c1cc(-c2ccc3c(N)n[nH]c3c2)nc(NC)n1` [GSK2376236], the “%Inh” value is reported as 0%. `COC(=O)c1cccc(NC(=O)NC2CCN(c3ccnc(Nc4ccc(F)cc4)n3)C2)c1` (stereo not drawn) [GSK1379725] was tested, and the “%Inh” value was 0%. In the case of `O=c1cc(N2CCOCC2)nc2n(Cc3cccc(Cl)c3Cl)c3ccccc3n12` [GSK2299009], the “%Inh” value is reported as 0%. `COc1ccc(Nc2nccc(N3CCC(NC(=O)C(C)c4ccc(Cl)cc4)CC3)n2)cc1` (stereo not drawn) [GSK1379812] was tested, and the “%Inh” value was 27%. For `Nc1ncnc2occ(-c3ccc4c(c3)CCN4C(=O)Cc3cc(F)ccc3F)c12` [GSK2645446], the “%Inh” value was 0%. In the case of `Cc1c(Cn2c3ccccc3n3c(=O)cc(N4CCOCC4)nc23)cccc1C(F)(F)F` [GSK2306394], the “%Inh” value is reported as 0%. In the case of `COc1ccc(Nc2nccc(N3CCC(NC(=O)c4cc5ccccc5s4)C3)n2)cc1` (stereo not drawn) [GSK1379738], the “%Inh” value is reported as 0%. In the case of `Cn1cncc1C(=O)NC1CCN(c2ccnc(Nc3ccc(F)cc3)n2)C1` (stereo not drawn) [GSK1379717], the “%Inh” value is reported as 6%. For `CC(=O)c1cccc(NC(=O)NC2CCN(c3ccnc(Nc4ccc(F)cc4)n3)C2)c1` (stereo not drawn) [GSK1379710], the “%Inh” value was 0%. `COc1cccc(C2=C(Nc3cc(Cl)c(O)c(Cl)c3)C(=O)NC2=O)c1` [SB-390767] was tested, and the “%Inh” value was 0%. In the case of `COc1cccc(CNC(=O)NC2CCN(c3ccnc(Nc4ccc(F)cc4)n3)C2)c1` (stereo not drawn) [GSK1379723], the “%Inh” value is reported as 1%. For `Fc1ccc(-c2nn3cccc(F)c3c2-c2ccncc2)cc1` [GW475620], the “%Inh” value was 0%. For `CSc1ccc(-c2nc3n(c2-c2ccncc2)CCC3)cc1` [SKF-105561], the “%Inh” value was 0%. For `COc1ccc(CSc2nnc(-c3ccc4nccn4c3)o2)cc1C(F)(F)F`, the “%Inh” value was 0%. `O=C1NC(=O)C(c2ccc(Cl)cc2)=C1Nc1ccc(O)cc1` [SB-340867] was tested, and the “%Inh” value was 50%. `CC(=O)c1c(C)c2cnc(Nc3ccc(N4CCNCC4)cn3)nc2n(C2CCCC2)c1=O` was tested, and the “%Inh” value was 0%. `CNCc1ccc2nc(NC(=O)c3ccc(C(C)(C)C)cc3)cn2c1` was tested, and the “%Inh” value was 9%. For `CNc1nc(-c2ccc3c(N)n[nH]c3c2)cc(N2C[C@@H](C(=O)Nc3ccccc3)CC[C@H]2C)n1` [GSK2298859], the “%Inh” value was 0%. With `COC(=O)c1cccc(NC(=O)NC2CCN(c3ccnc(Nc4ccc(OC)cc4)n3)C2)c1` (stereo not drawn) [GSK1379746] the “%Inh” value was 0%. In the case of `Cc1ccccc1Cn1ccn2c(=O)cc(N3CCOCC3)nc12` [GSK2269905], the “%Inh” value is reported as 0%. In the case of `Nc1cccc(-c2ccc3c(N)n[nH]c3c2)n1` [GSK2192730], the “%Inh” value is reported as 0%. For `COc1ccc(CSc2nnc(-c3ccc4c(c3)CCO4)o2)cc1`, the “%Inh” value was 26%. With `COC(=O)C(Cc1ccccc1)NC(=O)NC1CCN(c2ccnc(Nc3ccc(F)cc3)n2)C1` (stereo not drawn) [GSK1379714] the “%Inh” value was 0%. For `c1ccc(-c2ccnc3[nH]ccc23)cc1` [SB-693578], the “%Inh” value was 0%. With `Cc1nccc(-c2c(-c3ccc(F)cc3)ncn2CCCN2CCOCC2)n1.Cl` [SB-282975] the “%Inh” value was 26%. In the case of `COc1nccc(-c2c(-c3ccc(F)cc3)ncn2CCCN2CCOCC2)n1` [SB-282852], the “%Inh” value is reported as 0%.
